A number with no mark means an inactive call. Activity calls are given as the source filed them.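 The calls were made as follows: active = high combined rank on largest and smallest cell-count-weighted shift across three tests, rank score above 45, floors 50 and 25 (some results past the limit were not filed as active); inactive = the rest.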
assay: LNCaP granularity increase inducers, single-point recheck – cell-based, side scatter shift, flow cytometry, confirmation (AID 1069); settings: LNCaP differentiation, 4 d, at 100 µM, active compounds read high;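 also: LNCaP human prostate cancer cells in low-serum medium with charcoal-stripped FBS; percent of cells with raised granularity gated so DMSO controls show 10%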

Structure (SMILES)	side scatter shift
COc1ccc(OC)c(CNC(=O)CCNC(=O)Cn2ccc3ccccc3c2=O)c1	12.7%
COc1ccccc1NC(=O)c1nc[nH]c1C(=O)Nc1ccccc1OC	50.5%
Cc1oc(-c2cccc(Cl)c2)nc1CN1CCCC(C(=O)NC(C)c2ccc3c(c2)OCCO3)C1 (configuration not stated)	0%
Cc1oc(-c2ccc(Cl)cc2)nc1CN1CCC(C(=O)N2CCN(Cc3ccccc3)CC2)CC1	33.3% (active)
COc1ccc(S(=O)(=O)Nc2ccc(F)c(Cl)c2)cc1OC	44.4%
Cc1oc(-c2ccc(Cl)cc2)nc1CN1CCCC(C(=O)N2CCN(C(=O)c3ccco3)CC2)C1 (configuration not stated)	42.1%
Nc1cccc2cnccc12	4.1%
Cc1ccc(C(=O)/C=C/Nc2cccc(O)c2)cc1	35.3%
CCOC(=O)c1ccccc1NC(=O)Cn1c(-c2nonc2N)nc2ccccc21	30.6% (active)
c1ccc(CSc2nnc(-c3cccs3)n2Cc2ccco2)cc1	20%
O=C(NCCCN1CCN(c2ccc(F)cc2)CC1)c1cccc(N2CCCC2=O)c1	51.9% (active)
CCOC(=O)N1CCN(C(=O)CCc2c(C)nc3c(c(C)nn3-c3ccc(C)c(C)c3)c2C)CC1	0%
CCc1ccc(-c2nc(CN3CCC(C(=O)NCc4ccco4)CC3)c(C)o2)cc1	20%
CC(C)(C)OC(=O)N1CCC(C(=O)N2CCCCCC2)CC1	16.1%
COc1ccc(C(CC(=O)O)NC(=O)Cc2ccccc2)cc1 (configuration not stated)	2.7%
O=c1cc(N2CCN(c3ccc(F)cc3)CC2)[nH]c(=O)n1C1CCCCC1	16.8%
Cc1ccccc1-c1nc(CN2CCC(C(=O)N3CCC(C(N)=O)CC3)CC2)c(C)o1	12%
Cc1ccc(CN2CCSc3ccc(C(=O)N4CCN(c5ncccn5)CC4)cc32)cc1	18.6%
CSc1nc2ccc(Nc3nc(N4CCOCC4)nc(N4CCOCC4)n3)cc2s1	14.6%
CS(=O)(=O)c1nc(-c2cccs2)cc(C(F)(F)F)n1	52.8%
Cc1ccccc1-c1nc(CN2CCC(C(=O)NCCCN3CC(C)CC(C)C3)CC2)c(C)o1 (configuration not stated)	54.5% (active)
O=C1CCCc2c1cc(C(=O)NC1CCSC1=O)c(=O)n2-c1ccccc1 (configuration not stated)	5.9%

Reference: PubChem BioAssay AID1069 (NMMLSC, 2008)
